Assay results: PubChem BioAssay AID504819 (NMMLSC, 2011)
The other results are listed elsewhere or left out. Unmarked numbers belong to inactive results.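 Rule for the calls: active = compounds quenching the bead-bound labeled aptamer, with fluorescence dropping by more than 37 kMESF over the dose range; inactive = the rest.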

Assay: aptamer fluorescence quenchers on streptavidin beads – biochemical, flow cytometry, cherry pick 2, artefact control for GRK2 aptamer inhibitor project, dose response (AID 504819)
Conditions: FAM-RNA aptamer fluorescence quenching, stronger effect = higher value

Structure (SMILES)	change in fluorescence (kMESF span) [kMESF]
O=C(CCS(=O)(=O)c1ccc(Br)cc1)NCCc1ccc(Cl)cc1	2.5
COc1ccc(Cl)cc1NC(=O)CCS(=O)(=O)c1ccc(Br)cc1	1.4
